# Experimental data reported in PubChem BioAssay (NCI).
# This is part of a sample that, as a whole, favours compounds with a hit. Of some 83,000 tested, about 20% had one in any assay.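 A percent growth of 40 corresponds to 60% growth inhibition; 0 means no net growth; -100 means all cells died. Active threshold: below 10.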 Activity calls are given as the source filed them.
# Test system: NCI-H226 lung
# Experiment: NCI-60 one-dose screen, 48 h (100 = growth as untreated, 0 = no growth, -100 = all killed)
# Details: 10 µM unless noted
# Procedure: Growth inhibition of the NCI-H226 human Non-Small Cell Lung tumor cell line is measured as a screen for anti-cancer activity. Cells are grown in 96 well plates and exposed to the test compound for 48 hours. Compounds are tested at a single concentration, which is 10^-5 M for most compounds. The reported endpoint is percent growth (GI% or GIPRCNT), where numbers from 0 - 100% represent growth inhibition, and numbers from -100% - 0 represent cell death. For example, a value of 40 represents 60% growth inhibition. A value of 0 means no net growth occurred over the course of the experiment. A value of -40 indicates 40% of cells at the beginning of the experiment died by the end of the experiment. A value of -100 means all cells are dead at the end of the experiment.
# NCI-60 Human Tumor Cell Lines Screen was performed using the standard one-dose NCI protocol, which is described in more detail at https://dtp.cancer.gov/discovery_development/nci-60/default.htm.
# Compounds with GIPRCNT values below 10 were considered active. Activity score was based on GIPRCNT using the following formula: […]
# Score is 0 for GIPRCNT values of 100 or above, 50 for GIPRCNT values of 0, and 100 for GIPRCNT values of -100.
row,SMILES,growth
1,CCOC(=O)CC1C(CNC(=O)NC)OC(n2cnc3c(NC(=O)Nc4ccccc4)ncnc32)C1O[Si](C)(C)C(C)(C)C (stereo not given),75.9% (inactive)
2,C(CCCSC1=NCCN1)CCSC1=NCCN1,107% (inactive)
3,CCCC1Cc2cc(-n3nc(C)c4c3CC(C)(C)CC4=O)cc(NC3CCC(O)CC3)c2C(=O)N1 (stereo not given),47.7% (inactive)
4,O=C(Nc1ncc(Cc2ccccc2)s1)c1ccc2c(c1)OCCO2,12.8% (inactive)
5,Nc1ccc(Cl)c2c(=O)c3ccccc3[nH]c12,77% (inactive)
6,COc1ccccc1-c1nc2ccc3[nH]ncc3c2c2c1CCCC2,81.4% (inactive)
7,O=C(OCC(O)C(=O)NC12CC3CC(CC(C3)C1)C2)c1cccc(Br)c1 (stereo not given),97.5% (inactive)
8,C=CN(C(=O)N1CCN(c2cc3c(cc2F)c(=O)c(C(=O)O)cn3C2CC2)CC1)c1nc(-c2ccc(C)cc2)cs1,35.4% (inactive)
9,COc1ccc(C(c2cc(OC)c(OC)c(OC)c2)n2cncn2)cc1O (stereo not given),73.4% (inactive)
10,Cc1c(N2CCCCC2)[nH]c2ccccc12,119% (inactive)
11,Cc1ccc(OCCOCCOCCOCCOc2ccc(C)n(O)c2=S)c(=S)n1O,7.35% (active)
12,CCOC(=O)C#Cc1c(CC(=O)OCC)nnn1[C@H]1O[C@@H](CO)[C@@H]2OC(C)(C)O[C@@H]21,93.8% (inactive)
13,COc1ccc(C(=O)/C=C/c2ccc(Cl)cc2)cc1S(N)(=O)=O,84.3% (inactive)
14,Cc1cccc(CN(Nc2ccccc2)c2ccccc2)n1,103% (inactive)
15,COc1cccc(-c2cc(-c3ccc(Nc4nc(Nc5ccc(Cl)cc5)nc(Nc5ccc(Cl)cc5)n4)cc3)nc(N)c2C#N)c1,10.5% (inactive)
16,O=C(Nc1ccccc1CNc1nc(Nc2ccc(OCCN3CCCC3)cc2)ncc1Cl)NC1CCCCC1,97% (inactive)
17,Cc1ccc(NC(=O)c2ccc(Nc3ncnc4c3cnn4-c3cccc(F)c3)cc2)cc1,96.5% (inactive)
18,C=C(C)[C@@H]1CC[C@]2(COC(=O)c3cccnc3)CC[C@]3(C)[C@H](CC[C@@H]4[C@@]5(C)CCCN(C(=O)c6cccnc6)C(C)(C)[C@@H]5CC[C@]43C)[C@@H]12,42.1% (inactive)
19,NCCCCCNc1noc(Cc2c[nH]c3cc(Br)ccc23)n1,61% (inactive)
20,CCOC(=O)c1ccc2c(c1)[n+](=O)c(C(C)=O)c(C(F)(F)F)n2[O-],41.2% (inactive)

row,SMILES,growth
1,Fc1ccc(/C=C/c2cc(/C=C/c3ccc(F)cc3)n(-c3cc(F)cc(F)c3)n2)cc1,109% (inactive)
2,C=C(c1ccc(C(=O)O)c(F)c1)c1cc2c(cc1C)C(C)(C)C=CC2(C)C,65.5% (inactive)
3,COc1nc2ccccc2cc1/C=C1/C=C(c2ccccc2)NC1=O,55.4% (inactive)
4,CNC1=C([N+](=O)[O-])C(c2ccc(OC)cc2)C(C#N)=C(c2ccc[nH]2)O1 (stereo not given),102% (inactive)
5,O=C1c2c(c3c4cc(F)ccc4oc3c3[nH]c4ccccc4c23)C(=O)N1O,59.3% (inactive)
6,CCNCCNc1c(C)c(-c2ccc(C(F)(F)F)cc2)c(C#N)c2nc3ccccc3n12,84.8% (inactive)
7,O=C(/C=C\c1ccc(O)c(O)c1)c1ccccc1O,71.4% (inactive)
8,C/C(=C(\c1ccc(OCCCN(C)C)cc1)c1ccc(OC(=O)Cc2ccccc2)cc1)c1ccc(Cl)cc1,100% (inactive)
9,C=C(C)[C@@H]1CC[C@]2(C(=O)NC(C)=O)CC[C@]3(C)[C@H](CC[C@@H]4[C@@]5(C)CCCNC(C)(C)[C@@H]5CC[C@]43C)[C@@H]12,83.6% (inactive)
10,CCOC(=O)C1=C(C)N(C)C(=O)N(C)C1c1ccccc1 (stereo not given),93.3% (inactive)
11,COC1=C(OC)C(=O)C(CCCCCCCCCCO)=C(C)C1=O,96.6% (inactive)
12,N/C(=N\c1nc2ccccc2s1)NC(=O)Nc1ccccc1,87.8% (inactive)
13,CCN1C(=O)N(CC)C2C1NC(=S)N2/N=C/C=C/c1cccs1 (stereo not given),64.5% (inactive)
14,CN(C)c1ccc(Cc2cc(-c3ccccc3)nn(C/C(=N/O)c3ccccc3)c2=O)cc1,60.5% (inactive)
15,CN(C)c1ccc(/C=N/NC(=O)CSc2nc3sc4c(c3c(=O)n2-c2ccccc2)CCCCC4)cc1,96.5% (inactive)
16,COc1cc(OCc2cccc(-c3ccccc3)c2C)cc(OC)c1CN1CCCCC1C(=O)NCCOCCOCCN (stereo not given),86.4% (inactive)
17,CC(=O)OCCOc1cc(Cl)c(Cl)cc1Cl,101% (inactive)
18,CCCCC/C=C/CCC(=O)N[C@H]1[C@H](Oc2c3cc4cc2Oc2ccc(cc2Cl)[C@@H](O[C@@H]2O[C@H](CO)[C@@H](O)[C@H](O)[C@H]2NC(C)=O)[C@@H]2NC(=O)[C@H](NC(=O)[C@@H]4NC(=O)[C@H]4NC(=O)[C@@H](Cc5ccc(c(Cl)c5)O3)NC(=O)[C@@H](N)c3ccc(O)c(c3)Oc3cc(O)cc4c3)c3ccc(O)c(c3)-c3c(O[C@H]4O[C@H](CO)[C@@H](O)[C@H](O)[C@@H]4O)cc(O)cc3[C@H](C(=O)O)NC2=O)O[C@H](CO)[C@H](O)[C@@H]1O,105% (inactive)
19,CN1CCN(CC(=O)N(C)c2ccc(N=C(c3ccccc3)c3c(O)[nH]c4ccc([N+](=O)[O-])cc34)cc2)CC1,61.9% (inactive)
20,CCN(CC)CCCC(Nc1c2ccc(Cl)cc2nc2ccc(OC)cc12)c1ccncc1 (stereo not given),94.5% (inactive)
